Calb FLC – C. albicans growth modulation with fluconazole. C. albicans CaCi-2 (fluconazole-resistant clinical isolate) + fluconazole, Alamar Blue growth, 48 h. growth inhibition, % (test concentration not listed). 300,000 tested, 0.57% active. AID 1979;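 active = growth inhibition above about 58% in most replicates, limit read from the data, passing the limit was not always enough; inconclusive = exactly half the replicates above a set limit; inactive = most replicates below a set limit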;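 note: all wells also contain fluconazole at 8 µg/ml as a sub-toxic cotreatment; 0% = median of DMSO wells and 100% = median of geldanamycin control wells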
Shn3 inh set2 – inhibitors of Schnurri-3 3'UTR reporter in osteoblasts. Clone20 osteoblast Shn3 3'UTR firefly luciferase, 24 h. inhibition, % at 12.5 µM. 360,000 tested, 0.52% active. AID 588674;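 active = mean inhibition of at least 75% with every replicate also reaching 75%; inconclusive = mean inhibition at least 75% but some replicate below; inactive = mean inhibition below 75%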;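 note: 0% = median of neutral control wells and 100% = pilot-screen positive control compound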
Beta cell apopt – beta cell apoptosis inhibition. protection from apoptosis, % (test concentration not listed). INS-1E cytokine-induced death, ATP luminescence, 48 h; percent of positive-control rescue, neutral wells zero. 300,000 tested, 0.8% active. AID 435005;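 active = Every replicate reaches about 75%, or at least half do and their mean reaches it too, limit read from the data; inconclusive = At least half of replicates reach the limit but their mean does not; inactive = Under half of replicates reach the limit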;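 note: 0% = cytokine-treated negative control wells and 100% = positive control rescue; higher means more ATP so stronger rescue from cytokine killing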
PfHsp90 yeast 2 – growth inhibition of yeast expressing Plasmodium Hsp90 | 310,000 tested, 0.32% active | S. cerevisiae expressing PfHsp90, BacTiter-Glo ATP, 48 h; yeast lacking PDR1 and PDR3 efflux regulators | AID 504621 | inhibition, % at 9.4 µM;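 active = every replicate shows inhibition above about 80%, whatever the replicate mean, limit read from the data; inconclusive = mean inhibition reaches the set limit but some replicate falls short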;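 note: 0% = DMSO neutral controls and 100% = 20 µM radicicol positive controls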
CSC inhib – blocks cancer stem cells | cancer stem cell-like cells viability, luminescence | inhibition, % at 7.5 µM | 300,000 tested, 1.1% active | AID 2717; in the data active = inhibition above about 75%; inconclusive = no clear call, values can overlap the other calls; tested in HMLE shEcad cells
The depositor's hits bear a star; ? = inconclusive; . = not tested or not shown; ! = a repeat was not active. An excerpt weighted towards active compounds, which were near 2.2% of everything screened.

SMILES	Calb FLC	Shn3 inh set2	Beta cell apopt	PfHsp90 yeast 2	CSC inhib
O=C(N/N=C/c1ccc(O)cc1O)c1ccc(CN2C(=O)c3cccc4cccc2c34)cc1	107.8*	94.0*	93.2*	5.6	3.1
Cc1sc2cc3c(c(C(=O)c4ccccc4)[n+]2c1C)-c1cccc2cccc-3c12	56.7	.	99.5*	.	35.0
COC(=O)c1ccc(Cn2c(C)c(C(=O)NCc3cccs3)sc2=O)o1	.	3.1	.	.	.
COCCCn1c(O)c(/C=C2\N=C(C#N)C(=Nc3ccc(C)cc3)O2)sc1=S	2.5	.	-4.5	0.3	-2.6
Cc1ccc(SCC(=O)Nc2nnc(C(C)(C)C)s2)cc1	2.8	7.1	4.2	-2.3	-12.1
Cc1cccc(-c2nc(C#N)c(NC3CCCCC3)o2)c1	10.3	-102.1	2.9	-47.5	98.8*
C/C(=N\NC(=O)c1c(C)nc2ccccn12)c1ccc(O)cc1O	4.2	81.5	87.9*	0.1	3.8
CC1CCN(Cc2c(C(=O)N/N=C/c3cc(Br)ccc3O)nnn2-c2nonc2N)CC1	82.4*	?	89.5*	-8.2	.
C=CCn1c(SCCN)nnc1-c1cccc(S(=O)(=O)N2CCOCC2)c1	.	-10.0	.	.	.
COC(=O)N/N=C/c1ccc(-c2cccc(Cl)c2)o1	?	-3.3	0.8	16.3	-3.2
CC(CCc1ccccc1)NCc1cccc2ccccc12 (configuration not stated)	2.1	45.8	6.8	-12.0	3.4
N#Cc1ccsc1NC(=O)COC(=O)C1=NNC(=O)CC1	.	4.7	0.8	6.4	.
O=C(Nc1c(F)cccc1F)C1CCN(C(=O)c2cccs2)CC1	-16.4	5.9	1.1	17.3	-7.2
O=C(Nc1ccc(Cl)cc1)Nc1ccc(N2CCCC2)c(S(=O)(=O)Nc2ccccc2Cl)c1	-1.7	97.0*	86.9*	6.9	2.3
O=C1N=c2ccccc2=C1c1c(O)n(-c2cccc(F)c2)[nH]c1=O	-3.6	0.6	-4.9	17.4	83.1*
O=C(NN=C1CCCCC1)Nc1ccccc1Cl	2.3	0.2	-6.2	10.1	-6.1
O=[N+]([O-])c1ccc(N2CCN(CCOc3nonc3-c3ccccc3)CC2)c(Cl)c1	-8.7	-16.7	119.4*	20.8	7.8
COC(=O)C1C(c2ccc(OC)cc2)C(C(=O)OC)S(=O)(=O)C(CCN2CCCCC2)S1(=O)=O (configuration not stated)	20.8	-1.3	-7.7	4.6	1.0
O=C(c1ccccc1)c1c[nH]c2ccccc12	5.1	-36.0	2.1	-14.2	-2.9
Cc1ccc(NC(=O)C2CSC3(C)CCC(=O)N23)cc1S(=O)(=O)N1CCCCCC1 (configuration not stated)	.	10.7	-5.0	18.0	44.5
O=C(NC1(Cc2ccccc2)CCN(CCCc2ccccc2)C1=O)c1ccccc1 (configuration not stated)	.	62.5	111.3*	-0.2	-10.3
O=C1c2cccc3cccc(c23)C(=O)N1c1ccccn1	8.8	15.6	-12.9	-22.1	-3.6
CC(=O)c1ccc(-c2ccc([C@H]3[C@H]4C=CC[C@@H](C)[C@@H]4C(=O)N3Cc3ccccc3)c(F)c2)cc1	-6.1	16.3	9.5	-11.4	75.3*
CC(=O)c1c(C)[nH]c(C(=O)NCc2ccco2)c1C	6.7	3.9	-10.9	-18.2	-5.7
CS(=O)(=O)c1nc(-c2ccco2)cc(C(F)(F)F)n1	36.3	.	80.0*	.	112.0*
SMILES	Calb FLC	Shn3 inh set2	Beta cell apopt	PfHsp90 yeast 2	CSC inhib
CN(Cc1ccccc1)C(=O)c1cccc(NC(=O)Cc2ccc(NC(=O)C3CCCN(C(=O)C4CCCCC4)C3)cc2)c1 (configuration not stated)	.	7.9	.	-5.6	.
CC(C)C(=O)NC(=S)/C=C1/N(C)c2ccccc2C1(C)C	-11.2	70.6	109.1*	12.3	-2.0
Cc1cc(/C=c2\sc3nc4ccccc4n3c2=O)c(C)n1-c1ccc(C(=O)O)cc1	13.5	-35.1	.	111.8*	.
NS(=O)(=O)c1ccc(CNC(=O)c2sccc2-c2ccccc2)cc1	7.0	2.0	-6.5	-37.1	-4.5
Cc1ccc(-c2cc(C(=O)Nc3ccc(S(=O)(=O)Nc4nc(C)cc(C)n4)cc3)c3ccccc3n2)cc1	?	-10.6	-2.4	6.8	18.8
Cc1[nH]c2ccccc2c1C(Nc1nccs1)c1ccncc1 (configuration not stated)	-6.5	-8.0	-4.6	7.4	.
COc1ccc(-c2n(Cc3ccccc3)c3ccccc3[n+]2Cc2ccccc2)cc1	?	50.5	113.0*	-1.8	24.6
O=S(=O)(Nc1cccc2ncccc12)c1cccs1	94.8*	94.0*	12.8	-101.0	5.0
O=C(O)CN1C(=O)/C(=C\c2cc([N+](=O)[O-])ccc2OCc2ccccc2Cl)SC1=S	18.2	-20.9	10.3	-10.8	1.9
CC(CNC(=O)c1cc(COc2ccc3ncccc3c2)on1)c1ccccc1 (configuration not stated)	3.2	88.3*	.	11.1	17.8
COC(=O)C1C=CC(OC2OC(COC(C)=O)C(OC(C)=O)C(OC(C)=O)C2OC(C)=O)n2c(=O)n(-c3ccccc3)c(=O)n21 (configuration not stated)	.	97.1*	.	11.3	.
COc1ccc(C(=O)/C=C/c2ccccc2)c(OC)c1	12.8	-79.7	.	0.7	-11.0
Cc1ccc(NC(=O)c2oc3ccccc3c2COC(C)C)cc1S(=O)(=O)N1CCOCC1	.	87.9*	4.5	.	-16.0
Cc1ccc(-c2cc(C(=O)OCC(=O)N(C)c3c(N)n(Cc4ccccc4)c(=O)[nH]c3=O)c3ccccc3n2)o1	11.6	-44.4	-2.0	-18.3	-12.2
C=CCC[C@H](Cc1ccc(F)cc1)C(=O)O[C@H](CNC(=O)[C@@H](CC=C)CC(=O)N(CCO)Cc1ccccc1)c1ccccc1	.	39.5	17.3	-3.3	96.5*
Cc1ccc(NS(=O)(=O)c2ccc(CCC(=O)NCCO)cc2)cc1	112.5*	-7.2	3.9	-2.2	4.9
O=C(Nc1ccc(Cl)cc1)Nc1ccccc1Sc1ncc([N+](=O)[O-])s1	-5.1	-22.5	23.2	-17.6	84.4*
CCCCc1cc(=O)oc2cc(OCC(=O)Nc3ccccn3)ccc12	4.2	-67.7	-3.3	-2.1	3.9
CCc1ccc(CNC(=O)CCC(=O)N2Cc3cccc(OC)c3Oc3ncccc32)cc1	84.6*	-11.5	-0.5	16.8	-9.7
COCCn1c(=O)[nH]c2cc(C(=O)Nc3cccc(C(C)=O)c3)ccc2c1=O	-11.2	-8.7	0.9	-32.9	2.1
Oc1ccc(Nc2ncnc3c2oc2ccccc23)cc1	4.3	-32.2	7.4	-38.4	5.0
C[C@@H]1CC=C[C@H]2[C@H]1C(=O)N(Cc1ccccc1)[C@H]2c1ccc(F)c(Br)c1	-15.2	.	.	.	.
CC1(C(=O)N/N=C/c2ccc([N+](=O)[O-])o2)CC1(Br)Br (configuration not stated)	91.5*	-13.3	1.9	-8.1	-14.5
COc1ccc(-c2nnc(NC(=O)c3ccc(S(=O)(=O)N4CCCc5ccccc54)cc3)o2)cc1	101.3*	40.2	3.2	17.1	.
COc1cccc(OCc2nc3ccccc3c(=O)n2N)c1	108.2*	-17.8	-8.3	4.5	-3.0
CCOC(=O)C1=C(C)N2C(=C(C#N)[C@@H]1c1ccc(C(=O)OC)cc1)SC[C@@]2(O)C(C)(C)C	12.0	28.6	24.6	-19.3	82.0*

High-throughput results as filed in PubChem.
